Screens (PubChem BioAssay)
POLI inh – blocks human DNA polymerase iota activity. Q9UNA4. Pol iota fluorescent replication assay, 10 min. Potency, µM (titrated, usually from 115 µM), for the others: at the top dose activity, negative = inhibition, most hits filed as inhibitors. 390,000 tested, 1% active; also: potency is read from the fitted curve at half-maximal effect
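Fluorescent replication assay read twice, at 0 min and 10 min after adding 50 nM (final) substrate. Enzyme (10 nM) and compounds were first incubated 15 min at room temperature; enzyme-free buffer wells were negative controls.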
POLB inh – DNA polymerase beta (human) inhibition | P06746 | Pol beta primer extension/strand displacement, fluorescence kinetic | Potency, µM (doses to about 114 µM), for inactives: at the top dose activity change, negative = inhibition, most hits filed as inhibitors | 340,000 tested, 1.3% active | AID 485314; also: potency is read from the fitted curve at half-maximal effect; % is scaled to controls: 0 for no effect and ±100 for the full control effect
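10 nM enzyme + cpd, 15 min RT; start with substrate 50 nM final; read 0 min and after 10 min RT. Corrected, normalized data; 4-parameter Hill curve fit.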
FEN1 inhibitor – blocks human flap endonuclease 1; P39748; Recombinant FEN1 flap cleavage, fluorescence, 15 min; Potency, µM (series often up to 114 µM), inactives show top-dose activity change, negative = inhibition, actives largely listed as inhibitors; 390,000 tested, 0.35% active; also: potency is read from the fitted curve at half-maximal effect; % is scaled to controls: 0 for no effect and ±100 for the full control effect; nearly all actives have a fitted effect of over 65% in size
Target sequence (P39748 whole entry, looked up): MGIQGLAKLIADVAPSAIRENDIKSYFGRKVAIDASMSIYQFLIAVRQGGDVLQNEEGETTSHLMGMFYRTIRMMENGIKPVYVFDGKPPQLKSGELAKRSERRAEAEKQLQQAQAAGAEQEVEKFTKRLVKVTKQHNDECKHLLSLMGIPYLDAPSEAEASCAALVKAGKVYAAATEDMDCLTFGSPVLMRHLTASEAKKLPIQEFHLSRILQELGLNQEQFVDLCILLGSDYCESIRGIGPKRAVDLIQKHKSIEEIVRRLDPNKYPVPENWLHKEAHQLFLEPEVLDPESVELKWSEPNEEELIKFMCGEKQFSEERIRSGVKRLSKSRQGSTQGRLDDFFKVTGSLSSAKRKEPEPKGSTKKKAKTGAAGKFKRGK
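Quantitative HTS format: each compound was titrated, incubated with 10 nM nuclease for 15 min at room temperature, then challenged with flap substrate at 50 nM final. Signal change over 15 min gave concentration–effect curves.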
Pol eta inh-1 – DNA polymerase eta (human) inhibition | Q9Y253 | recombinant Pol eta, fluorescent DNA replication assay | Potency, µM (top dose mostly 114 µM), for inactives: top-dose activity change, negative = inhibition, hits mostly inhibitors | 390,000 tested, 1.2% active; also: potency is read from the fitted curve at half-maximal effect; % is scaled to controls: 0 for no effect and ±100 for the full control effect
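Fluorescent replication assay: 50 nM final substrate added after a 15 min room-temperature compound preincubation with 10 nM enzyme. Signal taken at 0 min and again at 10 min.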
Pol kappa inh-1 – blocks human DNA polymerase kappa activity; 400,000 tested, 0.53% active; Potency, µM (doses to about 107 µM), for inactives: at the top dose activity, negative = inhibition, most hits filed as inhibitors; purified Pol kappa, fluorescent DNA synthesis assay, 10 min; also: potency is read from the fitted curve at half-maximal effect; % is scaled to controls: 0 for no effect and ±100 for the full control effect
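Kinetic fluorescence screen: compound preincubated 15 min RT with 10 nM enzyme; 50 nM substrate (final) initiates; reads at 0/10 min.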
TDP1 inh – blocks human tyrosyl-DNA phosphodiesterase 1; recombinant TDP1, AlphaScreen DNA substrate cleavage; 350,000 tested, 0.28% active; Q9NUW8; Potency, µM (top dose mostly 130 µM), for inactives: at the top dose activity change, negative = inhibition, usual class: inhibitors; AID 485290; also: potency is read from the fitted curve at half-maximal effect; % is scaled to controls: 0 for no effect and ±100 for the full control effect; nearly all actives have a fitted effect of over 40% in size
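Recombinant human Tdp1 (E. coli-expressed, 1 nM final) preincubated with compounds 15 min at room temperature, then 5'-biotin/3'-phosphotyrosine-FITC DNA substrate (15 nM final) added for 5 min. AlphaScreen beads (10 ug/ml final) added 10 min; cleavage lowers signal.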
GALK confirm – confirmation of human galactokinase (GALK) inhibitors; 150 tested, 70% active; Potency, µM (series often up to 115 µM), for the others: top-dose activity, negative = inhibition, hits mostly inhibitors; shares compounds with Pol eta inh-1; purified GALK, Kinase-Glo ATP depletion luminescence
Target sequence (P51570 whole entry, looked up): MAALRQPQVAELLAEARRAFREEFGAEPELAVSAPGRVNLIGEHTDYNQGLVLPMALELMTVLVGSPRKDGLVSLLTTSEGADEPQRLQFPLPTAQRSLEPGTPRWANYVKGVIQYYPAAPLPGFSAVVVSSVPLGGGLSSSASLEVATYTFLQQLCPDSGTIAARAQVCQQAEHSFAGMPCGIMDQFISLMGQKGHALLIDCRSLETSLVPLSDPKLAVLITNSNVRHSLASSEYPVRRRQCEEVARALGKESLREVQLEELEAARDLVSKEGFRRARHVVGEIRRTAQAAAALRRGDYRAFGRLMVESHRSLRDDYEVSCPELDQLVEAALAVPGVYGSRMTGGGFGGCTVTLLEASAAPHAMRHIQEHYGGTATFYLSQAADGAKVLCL
Redox cycling – counter-screen for GALK inhibitors: redox cycling H2O2 generation. shares compounds with Pol eta inh-1. Phenol red-HRP H2O2 redox cycling, absorbance 600 nm. Potency, µM (highest dose often 115 µM), for inactives: top-dose activity change, negative = H2O2 signal, usual class: inhibitors. 150 tested, 40% active. AID 2035
HEK293 viability – counter-screen for GALK inhibitors: HEK293 cell cytotoxicity. 170 tested, 10% active. HEK-293 viability, ATP luminescence (CellTiter-Glo), 24/48 h. Potency, µM (series often up to 46.1 µM), inactives show at the highest dose activity change, negative = cytotoxicity, hits mostly inhibitors. AID 2547. shares compounds with Pol eta inh-1; also: potency is read from the fitted curve at half-maximal effect; % is scaled to controls: 0 for no effect and ±100 for the full control effect
Pol kappa inh-2 – Pol kappa (human) inhibition, cherry-pick confirmation. 920 tested, 76% active. purified Pol-kappa, fluorescent strand-displacement substrate. shares compounds with Pol eta inh-1. Potency, µM, most hits filed as inhibitors. AID 720501; also: potency is read from the fitted curve at half-maximal effect
Pol eta inh-2 – Pol eta (human) inhibition, cherry-pick confirmation; shares compounds with Pol eta inh-1; Pol eta primer extension, TAMRA/BHQ fluorescence, 10 min; Potency, µM, usual class: inhibitors; 2,600 tested, 64% active; AID 720502; also: potency is read from the fitted curve at half-maximal effect
Active calls of the source: *; ? = inconclusive; · = no result shown; ! = repeats disagree; [ ] = remark or other dose. The list is not random: actives were taken first. Their share in the collection is about 2.4%. Calls follow the shape of the dose curve; as a rule, active = well fitted curve in the direction sought with a large enough effect; inconclusive = small, poorly fitted or top-dose-only effect, or another doubt; inactive = no such curve, though single readings can be large; an effect the other way counts as inactive or inconclusive.

SMILES | POLI inh | POLB inh | FEN1 inhibitor | Pol eta inh-1 | Pol kappa inh-1 | TDP1 inh | Pol eta inh-2 | others
O=C(N/N=C/C1=C(N2CCOCC2)C(=C\c2ccccc2)/CC1)Nc1ccccc1 | -1.5% | 9.3% | -0.7% | -16.3% | 1.1% | 2.7% | ·
Cc1cc(-c2n[nH]c(=S)n2/N=C/C=C/c2ccco2)n[nH]1 | 17.8µM* | 39.8µM* | -33.4% | 44.7µM* | 89.1µM* | -13.1% | ?
Cc1cc(C)n(CC(=O)NC2C(=O)N3C(C(=O)O)=C(CSc4nnc(C)s4)CSC23)n1 (stereo not given) | -14.5% | ? | 0.2% | 22.4µM* | -15.2% | · | ?
Cc1ccc(CC#N)c(-c2c(CC#N)ccc(C)c2C)c1C | · | · | · | -15.0% | · | · | ·
COc1ccccc1/C=C/C(=O)NNC(=O)c1cc(C)oc1C | 33.6% | · | -0.3% | -6.1% | -17.5% | 4.2% | ·
Cc1ccc2nc(/C(C#N)=C/c3ccc(-c4ccc(F)cc4F)o3)[nH]c2c1 | 76.3% | ? | -21.5% | ? | -21.9% | -11.9%[12.3 µM] | ·
Nc1c(C(=O)NCc2ccco2)sc2nc3c(cc12)C(=O)CCC3 | ? | 31.6µM* | ? | 31.6µM* | ? | 2.1% | 53.6*
CCOc1ccc(CCNC(=O)C2CC(C)=CCC2C(=O)O)cc1OCC (stereo not given) | ? | 25.1µM* | -3.8% | 28.2µM* | -26.0% | · | 53.6*
CC1(C)CC(=O)C2=C(C1)c1c(ccc3ccccc13)NC2c1cc([N+](=O)[O-])cc([N+](=O)[O-])c1O (stereo not given) | ? | 44.7µM* | ? | 28.2µM* | -35.7% | 4.8% | ? | Pol kappa inh-2=47.4*
Cc1ccc(/C=c2\sc3nc(-c4cccnc4)nn3c2=O)cc1 | ? | ? | 7.3% | 10µM* | -20.9% | 2.0% | ?
Cc1ccc(NC(=O)c2cccc(C(=O)Nc3ccc(C)cc3C(=O)O)c2)c(C(=O)O)c1 | -19.7% | -11.7% | ? | ? | -36.6% | · | ? | Pol kappa inh-2=15*
COCc1c(C(=O)OCC(=O)c2ccc[nH]2)oc2ccccc12 | 28.1% | · | -12.1% | -18.9% | 0.4% | -3.8% | ·
COc1ccc(N(Cc2cccs2)C(=O)c2ccccc2C)cc1 | 10.5% | -3.2% | -14.5% | -16.1% | -2.2% | -1.6% | ·
O=S(=O)(NCc1cccs1)c1ccc(Br)s1 | · | 17.9% | · | · | · | 0.5% | · | GALK confirm=-9.1%;Redox cycling=0.2%;HEK293 viability=12.8%
O=C1c2cccc3c([N+](=O)[O-])ccc(c23)C(=O)N1Cc1cccnc1 | ? | 15.8µM* | ? | ? | -10.2% | 8.9% | ?
O=C(O)c1cc(NS(=O)(=O)c2ccc(NCc3ccccc3)c([N+](=O)[O-])c2)cc(C(=O)O)c1 | -11.0% | -20.0% | 8.7% | 15.8µM* | -24.5% | · | · | Pol kappa inh-2=?
O=C(NC(=S)NNC(=O)c1cccs1)c1ccco1 | -4.0% | 15.1% | 7.6% | -3.0% | -20.2% | 10.1% | ·
Cc1ccc(Cl)cc1NC(=O)CCn1cnc2ccccc2c1=O | ? | ? | 5.3% | 44.7µM* | -5.6%[60.1 µM] | 4.4% | 75.7*
COc1ccc(OCC(=O)N/N=C\c2ccco2)cc1 | 11.4% | 10.5% | 17.3% | 0.3% | 1.9% | 8.4% | ·
Cc1nn(-c2nc(-c3ccc(F)cc3)cc(C(F)(F)F)n2)c(C)c1Cl | 6.4% | ? | -3.6% | -16.5% | -5.6% | -8.2% | ·
Cc1noc(-c2ccccc2OCC(=O)Nc2cccc([N+](=O)[O-])c2)n1 | 3.9% | -15.1% | -4.3% | -4.9% | 4.0% | 11.4% | ·
O=C1NCCCCC1NS(=O)(=O)c1ccc(Cl)cc1 (stereo not given) | 28.4% | 1.5% | 1.9% | -6.9% | 5.6% | · | ·
Cc1ccc(OCC(=O)N/N=C\c2ccc(-c3cccc(C(=O)O)c3)o2)c(C)c1 | ? | 20µM* | -16.9% | 3.55µM* | 50.1µM* | -2.3% | 30.1*
CCCCOc1ccc(CNC(=O)Cn2ncn3c(cc4cc(F)ccc43)c2=O)cc1 | 21.7% | 0.6% | 21.1% | -6.8% | 5.6% | -1.0% | ·
COC(=O)c1cc(OC)c(OC)cc1N | 11.7% | -20.9% | -4.7% | -9.8% | -11.5% | 5.4%[56.1 µM] | ·
SMILES | POLI inh | POLB inh | FEN1 inhibitor | Pol eta inh-1 | Pol kappa inh-1 | TDP1 inh | Pol eta inh-2 | others
COc1ccc(/C=N\NC(=O)c2ccccc2F)cc1COc1ccc(F)cc1F | -20.0% | 35.3% | 1.2% | -13.1% | -8.0% | 2.0% | ·
CN(C)c1ccc(/C=C/C=C2/SC(=S)N(c3ccccc3)C2=O)cc1 | ? | 37.1% | -9.3% | 0.3% | -3.7% | 9.9% | ·
O=C(CN1C(=O)/C(=C/c2ccco2)SC1=S)NC1CCS(=O)(=O)C1 (stereo not given) | ? | ? | ? | 12.6µM* | ? | · | 60.1*
COC1=C(N)C(=O)c2nc(-c3nc(C(=O)O)c(C)c(-c4ccc(OC)c(OC)c4O)c3N)ccc2C1=O | 0.891µM* | 10µM* | 3.98µM* | 3.55µM* | 50.1µM* | -2.7% | · | GALK confirm=?;Redox cycling=0.943µM*;HEK293 viability=0.0125µM*
O=C(COc1ccccc1)Nc1ccc2nc(SCC(=O)N3CCc4ccccc43)sc2c1 | 1.5% | -2.4% | 11.7% | -8.3% | -15.1% | -8.9% | ·
O=C(Cn1c(=O)n(Cc2ccc(C(=O)NCc3ccc4c(c3)OCO4)cc2)c(=O)c2ccccc21)Nc1ccc(F)cc1F | ? | 10µM* | -30.9% | 79.4µM* | -4.0% | 25.1µM* | · | Pol kappa inh-2=?
Cc1cc(-c2n[nH]c(=S)n2/N=C/c2ccc(Cl)c([N+](=O)[O-])c2)n[nH]1 | -9.5% | 11.7% | -16.5% | -9.6% | -15.9% | 10.8% | ·
